ssDAF12 agonist: activates DAF-12 receptor from parasite S. stercoralis | HEK293 ssDAF-12/GRIP1 lit1-tk-luc reporter, luminescence; % of 3 µM dafachronic acid response | activation, % at 6.8 µM | 370,000 tested, 1% active;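 active = activation above the mean over all tested compounds plus 3 SD, cut at about 0.9% in these data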;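 also: 0% = DMSO-only wells and 100% = 3 µM delta7-dafachronic acid wells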
hgDAF-12 ag: agonists of H. glycines DAF-12 nuclear receptor; 370,000 tested, 1.8% active; AID 687014; HEK293 GAL4-hgDAF12 UAS-luciferase reporter, agonist luminescence; normalized to butyrate control; activation, % at 6.8 µM;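 active = activation above a cutoff set at the mean of all screened compounds plus 3 SD, cut at about 10% in these data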;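 also: 0% = DMSO wells and 100% = sodium butyrate wells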
DAX1 inh-1: inhibitors of human orphan nuclear receptor DAX1 (NR0B1); P51843; HEK293 Gal4-DAX1 luciferase reporter, luminescence; inhibition, % at 6.75 µM; 340,000 tested, 0.99% active; AID 504766;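 active = inhibition above the mean over all tested compounds plus 3 SD, cut at about 4.2% in these data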;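 also: 0% = DAX1-transfected cells with DMSO and 100% = empty-vector control cells with DMSO; inhibition shows as a rise in luminescence from relieved DAX1 repression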
Target sequence (P51843 207-470 limits assumed): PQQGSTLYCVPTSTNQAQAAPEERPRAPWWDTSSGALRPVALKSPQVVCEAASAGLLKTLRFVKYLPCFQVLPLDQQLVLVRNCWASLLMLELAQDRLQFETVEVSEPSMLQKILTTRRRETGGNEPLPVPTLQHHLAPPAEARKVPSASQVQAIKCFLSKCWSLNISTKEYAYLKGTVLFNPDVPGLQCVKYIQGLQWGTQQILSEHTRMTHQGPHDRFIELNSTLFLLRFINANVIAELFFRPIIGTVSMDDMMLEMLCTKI
DAX1 inh-2: DAX1 (NR0B1) inhibition, primary screen. 370,000 tested, 1.1% active. inhibition, % at 6.8 µM. HEK293T StAR-luciferase reporter, SF-1/DAX-1 repression relief;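 active = inhibition above the mean over all tested compounds plus 3 SD, cut at about 3.6% in these data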;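 also: 0% = DAX-1 cells with DMSO and 100% = cells lacking DAX-1 with DMSO; higher inhibition means more luminescence from relief of DAX-1 repression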
hcDAF-12 act: H. contortus DAF-12 activation, primary screen | HEK293 hcDAF-12 lit1-tk-luc reporter, luminescence; 0% DMSO, 100% Δ7-dafachronic acid | activation, % at 6.8 µM | 370,000 tested, 1.4% active | AID 652067;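 active = activation above the mean of all tested compounds plus 3 SD, cut at about 5.5% in these data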;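 also: 100% = response to 3 µM Δ7-dafachronic acid high control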
LXRb hcDAF ctr: activates human LXR-beta, counter-screen for hcDAF-12 agonists; AID 743027; shares compounds with hcDAF-12 act; HEK293 Gal4-LXR tk-luc reporter, luminescence, 24 h; normalized: DMSO 0%, positive control 100%; 3,400 tested, under 10 active; activation, % at 6.8 µM;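 active = mean percent activation of the reporter above a cutoff set as the average over tested compounds plus their standard deviation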
hcDAF12 conf: hcDAF-12 agonism, confirmation assay; HEK293 hcDAF-12 lit1-tk-luc reporter, luminescence; % of Δ7-dafachronic acid response; shares compounds with hcDAF-12 act; activation, % at 6.8 µM; 3,400 tested, 61% active;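 active = mean activation across triplicate tests above the threshold derived from the earlier primary screen, cut at about 5.5% in these data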;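 also: 0% = DMSO only wells and 100% = 3 µM Δ7-dafachronic acid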
* = called active by the depositor; nt = no result shown. Only some compounds are listed: those with a hit (about 4.1% of all), similar ones and a draw of the others.

SMILES	ssDAF12 agonist	hgDAF-12 ag	DAX1 inh-1	DAX1 inh-2	hcDAF-12 act	LXRb hcDAF ctr	hcDAF12 conf
COc1ccc2o/c(=N\O)c(C(=O)Nc3ccccc3OC)cc2c1	0	5	-1	0	3	nt	nt
O=C(/C=C/Nc1ccccc1O)c1ccco1	0	4	3	0	0	nt	nt
Cc1ccc(S(=O)(=O)N2CCN(C(=O)c3ccc4ccccc4n3)CC2)c(C)c1	1	11*	1	3	7.2*	0	8.4*
COC(=O)/C(C#N)=C/c1c[nH]c2ccccc12	0	10	3	0	8.1*	1	9.9*
S=C(Nc1cccc(Br)c1)OC1CCC12CCC(c1ccccc1)CC2 (stereo unspecified)	-1	8	nt	1	2	nt	nt
COc1ccc(Cl)cc1NC(=O)c1cc(C2CC2)on1	-1	3	nt	nt	7.6*	0	5
CCN(C(=S)Nc1cc(S(=O)(=O)N2CCOCC2)ccc1Cl)c1cccc2ccccc12	1.2*	0	0	-1	6.8*	0	1
O=C(c1cccc(C(F)(F)F)c1)N1CC[C@H]2[C@H](CCCN2Cc2ccccc2)C1	-1	-1	nt	-1	-1	nt	nt
CCOC(=O)C(Cc1ccnc2ccccc12)=NO	-1	-5	-1	-1	-1	nt	nt
COc1cc(SC)ccc1C(=O)Nc1c(C)cccc1C	-2	0	1	-1	-2	nt	nt
Cc1cccc(-n2ncc3c(N4CCOCC4)ncnc32)c1	-1	2	-3	3	0	nt	nt
C=CCNC(=O)COc1ccccc1C#N	-2	6	0	1	1	nt	nt
COC(=O)[C@]12C[C@H](CC(=O)NCCC(C)C)C(=O)N(Cc3ccccc3)C1=C[C@H](C1CCCC1)O[C@@H]2C	-1	1	nt	1	1	nt	nt
Cc1ccc(S(=O)(=O)Nc2ccc(-c3nc4ccc(C)cc4s3)cc2)cc1	-1	1	-1	0	1	nt	nt
CC(C)NC(=O)N[C@@H]1C[C@@H]2O[C@H](CO)CC[C@@H]2O[C@@H]1CCc1ccc(-c2ccccc2F)cc1	-1	0	nt	-1	-1	nt	nt
Cn1c(C(=O)Nc2ccc(Cl)cc2)cc2cc(Cl)ccc21	0	4	0	0	8.3*	0	7.9*
O=c1c2ccccc2[nH]c(=S)n1CCc1ccccc1	0	10	1	1	8.1*	0	5.7*
Cn1nnnc1SCc1nc2ccccc2s1	2.1*	5	2	1	8.7*	0	8.5*
C#CCNC(=O)C[C@H]1C[C@@]2(C(=O)OC)C(=C[C@H](C(C)C)O[C@@H]2C2CC2)N(Cc2ccc3c(c2)OCO3)C1=O	-1	4	nt	0	-1	nt	nt
Cc1cccc(C)c1Nc1nnc(SCc2nc3ccccc3s2)s1	0.9*	13*	0	2	12*	1	11*
S=C(Nc1ccc(Br)cc1)OC1CCC12CCC(c1ccccc1)CC2 (stereo unspecified)	0	0	nt	0	1	nt	nt
S=C(Nc1ccc(Cl)cc1)N1CCCCC1	-1	-1	-1	0	3	nt	nt
O=C1Cc2ccccc2C(=O)N1CCc1ccccc1	0	6	4.7*	0	6.9*	0	4
COc1ccc(-c2ccc(N3C(c4ccsc4)=Cc4ccc(F)cc4C3c3c[nH]c4ccccc34)cc2)cc1 (stereo unspecified)	1.5*	9	nt	-1	8.5*	0	6.9*
Cn1cccc1/C=C1\Cc2ccccc2C1=O	1.7*	19*	4.3*	3.9*	12*	2	9.4*
SMILES	ssDAF12 agonist	hgDAF-12 ag	DAX1 inh-1	DAX1 inh-2	hcDAF-12 act	LXRb hcDAF ctr	hcDAF12 conf
O=C(c1ccc(F)cc1)N1CCN2C(=O)c3ccccc3C12c1ccc(Cl)cc1 (stereo unspecified)	-1	-4	4.2*	0	-2	nt	nt
C[C@H](CO)N1C[C@H](C)[C@H](CN(C)C(=O)C2CCCCC2)OCc2cnnn2CCCC1=O	-1	2	nt	1	-1	nt	nt
Cc1cccn2c(=O)c(/C=C(\C#N)S(=O)(=O)c3ccccc3)c(N3CCN(c4ccccc4)CC3)nc12	-1	0	0	1	6.7*	0	1
CC(=O)N1CCCN(S(=O)(=O)c2ccc3c(c2)n(C)c(=O)c(=O)n3C)CC1	-2	2	nt	-1	0	nt	nt
C/C(=N\NC(=O)c1n[nH]c2c1CCC2)c1ccco1	0	8	nt	1	11*	1	5
C=CCN1C[C@H](COC(=O)c2ccc(C)c(C)c2)Oc2cccc(F)c2S1(=O)=O	-2	-2	nt	-2	-2	nt	nt
Cc1ccsc1/C=N/NC(=O)c1ccc2c(c1)OCCO2	1	13*	-1	2	8.1*	2	12*
Fc1ccccc1/C=N/Nc1ccc(Cl)nn1	-1	-1	1	0	1	nt	nt
O=C1c2ccccc2C(=O)c2cc(NC(=O)C3CC3)ccc21	-1	7	3	2	5	nt	nt
CCCCOc1ccc(C(=O)NC2CCCCN(Cc3cccc(Cl)c3)C2=O)cc1 (stereo unspecified)	-2	-3	nt	-3	-3	nt	nt
CC(C)NC(=O)CCn1nnc(-c2cccs2)n1	-1	0	nt	0	-4	nt	nt
CC(COc1cccc(OC(F)(F)F)c1)CN1CCC(C(O)(c2ccccc2)c2ccccc2)CC1 (stereo unspecified)	-1	1	nt	-1	-1	nt	nt
Cc1ccccc1-c1nnc(CS(=O)(=O)c2ccccc2)o1	1.5*	12*	1	3	6.8*	1	7.0*
Oc1ccc(-c2cn3cc(C(F)(F)F)ccc3n2)cc1	1	12*	-4	4	7.7*	3	9.0*
Cc1ccc(NC(=O)n2ncc3c(C)cccc32)cc1F	1.1*	9	3	2	11*	1	9.0*
O=C(/C=C/c1ccccc1O)c1ccc(Cl)cc1	1	9	-1	1	6.8*	0	4
S=C(Nc1ccccc1Cl)N1CCCCCC1	-1	1	-1	0	0	nt	nt
NS(=O)(=O)c1ccc2nc(NC(=O)CS(=O)(=O)c3ccccc3)sc2c1	0	2	0	0	0	nt	nt
CC(C)C[C@@H]1COc2cc(Br)ccc2S(=O)(=O)N1Cc1cn(Cc2ccc(C(F)(F)F)cc2)nn1	-2	1	nt	0	-2	nt	nt
CN(Cc1ccccc1)C(=O)OCc1cn(Cc2ccc(F)cc2F)nn1	-1	-2	nt	-1	0	nt	nt
NC(=S)N/N=C/c1ccc(-c2ccc(Cl)c(Cl)c2)o1	1.4*	6	1	-1	7.1*	0	9.9*
